Bioassay records (PubChem)
DT40 TDP1 no CPT = qHTS for Inhibitors of human tyrosyl-DNA phosphodiesterase 1 (TDP1): qHTS in cells in absence of CPT; Potency, µM (titrated, usually from 46.2 µM), for inactives: at the highest dose activity change, negative = growth inhibition, most hits filed as inhibitors; DT40 Tdp1-/- hTDP1 cells, no CPT, ATP luminescence, 48 h; 420,000 compounds, 15% hits; also: nearly all actives have a fitted effect of over 55% in size
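Growth of hTDP1-complemented DT40 Tdp1-knockout cells is measured by ATP luminescence after at least 48 hr compound exposure at 37 °C, with DMSO substituting for the 20 nM CPT used in the parallel screen.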
DT40 TDP1 CPT = growth inhibition of DT40 Tdp1-/-;hTDP1 cells with camptothecin (screen for TDP1 inhibitors) | chicken DT40 Tdp1-/-;hTDP1 cells + 20 nM CPT, ATP luminescence, 48 h | 420,000 compounds, 12% hits | Potency, µM (highest dose often 46.2 µM), for the others: at the top dose activity change, negative = growth inhibition, usual class: inhibitors | AID 686979; also: nearly all actives have a fitted effect of over 55% in size
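Chicken DT40 Tdp1-/- cells stably complemented with human TDP1 were seeded at 400 cells/well in medium containing 20 nM camptothecin, exposed to pin-transferred compounds, and grown at 37 °C for at least 48 hr. Viability was read as ATP luminescence.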
Gal4-VP16 FLuc = counter-screen for ROR gamma inhibitors: Gal4-VP16 reporter; AID 2546; Drosophila S2 Gal4-VP16 UAS-luciferase, luminescence, 20 h; Potency, µM (doses to about 53.6 µM), for the others: at the highest dose activity, negative = inhibition, most hits filed as inhibitors; 310,000 compounds, 3.5% hits;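 also: Gal4-VP16 expression switched on by copper sulfate through the metallothionein promoter; nearly all actives have a fitted effect of over 50% in size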
RORgamma inh = blocks mouse ROR gamma transcriptional activity; P51450; Drosophila S2 Gal4-RORgamma UAS-luciferase reporter, 20 h; Potency, µM (series often up to 53.6 µM), without a hit: at the highest dose activity change, negative = inhibition, most hits filed as inhibitors; 310,000 compounds, 5.4% hits; also: nearly all actives have a fitted effect of over 60% in size
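Luciferase reporter read in Schneider cells carrying Gal4-RORγ (mouse) and UAS-Photinus luciferase; cells given compound 1 h before 700 uM copper sulfate induction, then incubated 20 h at ambient temperature.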
TDP1 inh = inhibitors of human tyrosyl-DNA phosphodiesterase TDP1; Q9NUW8; recombinant TDP1, AlphaScreen DNA substrate cleavage; Potency, µM (doses to about 130 µM), inactives show at the highest dose activity change, negative = inhibition, actives largely listed as inhibitors; 350,000 compounds, 0.28% hits; AID 485290; also: nearly all actives have a fitted effect of over 40% in size
Target sequence (Q9NUW8 whole entry, looked up): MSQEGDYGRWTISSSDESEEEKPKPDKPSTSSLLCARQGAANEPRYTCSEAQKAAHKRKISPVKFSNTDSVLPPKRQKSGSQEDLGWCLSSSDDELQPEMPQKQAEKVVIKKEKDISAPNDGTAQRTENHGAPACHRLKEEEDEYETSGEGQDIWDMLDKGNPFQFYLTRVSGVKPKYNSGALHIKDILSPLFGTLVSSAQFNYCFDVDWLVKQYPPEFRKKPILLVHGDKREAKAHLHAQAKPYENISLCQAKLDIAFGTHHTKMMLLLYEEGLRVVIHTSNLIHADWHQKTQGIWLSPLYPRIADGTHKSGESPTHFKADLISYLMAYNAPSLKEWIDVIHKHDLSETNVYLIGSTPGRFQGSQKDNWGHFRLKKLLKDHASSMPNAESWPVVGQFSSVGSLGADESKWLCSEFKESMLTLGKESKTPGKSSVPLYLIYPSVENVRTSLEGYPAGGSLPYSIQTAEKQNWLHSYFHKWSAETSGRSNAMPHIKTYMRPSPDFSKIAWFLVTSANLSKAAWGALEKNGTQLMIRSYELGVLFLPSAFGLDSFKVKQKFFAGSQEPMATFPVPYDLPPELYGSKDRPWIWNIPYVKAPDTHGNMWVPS
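Recombinant human Tdp1 (E. coli-expressed, 1 nM final) preincubated with compounds 15 min at room temperature, then 5'-biotin/3'-phosphotyrosine-FITC DNA substrate (15 nM final) added for 5 min. AlphaScreen beads (10 ug/ml final) added 10 min; cleavage lowers signal.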
* marks the source's active call; other numbers are inactive results; ? = inconclusive; . = not tested or not shown; [ ] = another dose, or the depositor's remark. Most compounds without a hit are left out; they make up all but 19% or so of the library. Calls follow the shape of the dose curve; as a rule, active = well fitted curve in the direction sought with a large enough effect; inconclusive = small, poorly fitted or top-dose-only effect, or another doubt; inactive = no such curve, though single readings can be large; an effect the other way counts as inactive or inconclusive. % is scaled to controls: 0 for no effect and ±100 for the full control effect; potency is read from the fitted curve at half-maximal effect.

SMILES	DT40 TDP1 no CPT	DT40 TDP1 CPT	Gal4-VP16 FLuc	RORgamma inh	TDP1 inh
Cc1ccc2nc(NC(=O)[C@H](C)N3C(=O)C4CC=CCC4C3=O)sc2c1 (stereo partly drawn)	-5%	10%	11%	22%	2%
Cc1ccc(CNC(=O)C2CCCCN2S(=O)(=O)c2ccccc2)cc1 (stereo not drawn)	?	-43%	3%	-2%	5%
O=S1(=O)CC(N2CCN(Cc3ccccc3F)CC2)CN1Cc1cn(Cc2ccc(F)cc2)nn1 (stereo not drawn)	?	-16%	.	.	.
C[C@@H]1CN([C@H](C)CO)C(=O)c2cc(NC(=O)Cc3cn(C)c4ccccc34)ccc2O[C@H]1CN(C)C(=O)Nc1ccc2c(c1)OCO2	?	?	.	.	6%
CCCNc1nc(NCc2ccccc2OC)c2cnn(C)c2n1	13µM*	15µM*	.	.	6%
CC(C)CCn1c(N2CCCC2)nc2c1c(=O)n(C)c(=O)n2C	21µM*	?	5%	42%	.
CC(C(=O)Nc1ccc(S(N)(=O)=O)cc1)N1CCc2ccccc21 (stereo not drawn)	-9%	13%	8%	?	-6%
Cc1c(N=Nc2c(-c3ccc([N+](=O)[O-])cc3)[nH]n(C(N)=S)c2=O)cccc1[N+](=O)[O-]	2.9µM*	2.9µM*	?	0.71µM*	3%
COc1ccc(NC(=O)CCOc2ccccc2C)cc1S(=O)(=O)N1CCCCC1	18µM*	29µM*	.	.	-1%
CC(=O)c1ccc(NC(=O)COC(=O)c2ccccc2N=Nc2ccc(N(C)C)cc2)cc1	21µM*	?	-3%	?	2%
Cc1cccc(-n2ncc3c2CCCC3NC(=O)c2ccncc2)c1C (stereo not drawn)	0.23µM*	-7%	.	.	.
COc1cccc(NC(=S)NNC(=O)C(C)n2nc(C)c([N+](=O)[O-])c2C)c1 (stereo not drawn)	0%	-6%	-18%	?	8%
CCOC(=O)C1=C(COC(=O)/C=C/c2ccc(OC)cc2)NC(=O)NC1C (stereo not drawn)	21µM*	9.2µM*	.	.	-2%
CCOc1ccccc1NC(=O)Cn1c(=O)n(Cc2ccccc2)c(=O)c2c1c1cc(C)ccc1n2C	0%	3%	.	.	0%
COC(=O)c1[nH]c2ccc(C)cc2c1NC(=O)CN1CCN(c2ccccc2)CC1	23µM*	16µM*	11µM*	?	12%
OC1(c2cccs2)CN(c2ccc(Br)cc2)C2=[N+]1CCCS2 (stereo not drawn)	15µM*	?	0%	24%	-5%
O=C(NCc1cccnc1)c1ccc(NS(=O)(=O)c2ccc(F)cc2)cc1	10%	-18%	-6%	6%	4%
COc1ccc(OCCSc2nc(N)cc(N)n2)cc1	?	-4%	0%	24%	4%
Cc1ccc2[nH]c3c(c2c1)CCCC3C(N)=O (stereo not drawn)	10%	-4%	-3%	14%	0%
COc1ccc(C2=Nc3ccccc3N(C(=O)c3cccnc3)C2C(=O)NC2CCCC2)cc1 (stereo not drawn)	4%	-5%	.	.	.
CCOC(=O)[C@]12CCC=C1N(Cc1ccccc1)C(=O)[C@H](CC(=O)N1CCCCC1)C2	?	21µM*	.	.	.
COCCn1cnnc1SCC(=O)Nc1cccc(S(=O)(=O)N(C)c2ccccc2)c1	-7%	6%	-1%	38%	1%
COc1ccc(Cc2c(-c3cccc(Cl)c3)nc3cc(C)c(Br)c(C)n23)c(C)c1	?	-23%	.	.	.
Cc1ccc2occ(CC(=O)N3CCN(c4cccc(Cl)c4)CC3)c2c1	?	?	.	.	2%
CCc1ccc2nc(SCC(=O)N(CC)CC)c(C#N)cc2c1	15µM*	21µM*	-2%	?	-8%
SMILES	DT40 TDP1 no CPT	DT40 TDP1 CPT	Gal4-VP16 FLuc	RORgamma inh	TDP1 inh
CCOC(=O)CN1C(=O)C(=O)N(Cc2c(C)cc(C)cc2C)C1=O	-2%	5%	3%	10%	.
CC(C)(C)c1ccc(OCC(=O)NCc2ccco2)c(Br)c1	23µM*	-92%	-15%	?	3%
COc1cc2c(cc1OC)C(C)N(C(=O)c1cc3c(s1)-c1ccccc1OC3)CC2 (stereo not drawn)	21µM*	?	-10%	-39%	3%
CC(CN1CCCCC1)OC(=O)C(C)(c1ccccc1)c1ccccc1 (stereo not drawn)	21µM*	?	-11%	-21%	2%
CCOc1ccccc1NC(=O)CN1CCC(C(=O)c2ccc(F)cc2)CC1	26µM*	21µM*	0%	-26%	1%
O=c1c2ccccc2nc(N/N=C/c2ccc(O)cc2)n1O	-22%	?	-28%	11µM*	-9%
CC(C)[C@@H](NC(=O)OC(C)(C)C)c1cc(C(=O)c2c(-c3ccccc3)[nH]c3ccccc23)c(N)s1	18µM*	18µM*	.	.	.
Cc1cc(C)c2c(c1)cc(C)c1nnc(SCC(=O)Nc3ccc(S(=O)(=O)N4CCCCC4)cc3)n12	21µM*	?	0%	-9%	2%
Cc1nnc(SCC(=O)NNC(=O)c2ccc(F)cc2)n1Cc1ccccc1	1%	-19%	.	.	1%
COc1ccc(/C=C/C(=O)OCC(=O)NCCc2ccccc2)c(OC)c1	21µM*	?	.	.	1%
CCOc1ccc(-n2nc3cc(C)c(N)cc3n2)cc1	-8%	1%	-27%	10µM*	.
CCn1c2ccccc2c2cc(N)ccc21	?	26µM*	-7%	-5%	10%
CN(C)CCNC(=O)c1cccc2nc3cccc(F)c3nc12	0.26µM*	0.082µM*	.	.	.
COc1ccc(CNc2ncc(-c3ccc(F)cc3)n2C)cc1OC	23µM*	?	2%	-16%[1.91 µM]	.
COc1ccc(S(=O)(=O)N(C)[C@H]2C[C@H]3c4cc(Oc5ccccc5C)ccc4CCN3C(=O)[C@H]2[C@H](C)O)cc1	6.5µM*	9.2µM*	.	.	.
CCNc1ccc(S(=O)(=O)N2CCOCC2)cc1NCC(=O)Nc1cccc(Br)c1	2.6µM*	7.3µM*	.	.	.
N=c1c2c(ncn1CCCO)Oc1c(ccc3ccccc13)C2c1ccccc1 (stereo not drawn)	?	?	?	18µM*	4%
Cc1ccc(C)c(NS(=O)(=O)c2ccc3c(c2)NC(=O)CCS3)c1	-25%	?	3%	29%	1%
CCOC(=O)N1CCN(c2ncnc3scc(-c4ccc(Cl)cc4)c23)CC1	?	18µM*	-1%	25%	.
O=C1N(Cc2cccc(Cl)c2)C[C@@H]2C[C@@H](c3cccc4cccnc34)N3CCC[C@@]123	?	?	6%	-14%	0%
COCCNc1ncnc2c1ncn2[C@H]1CN(Cc2ccc(-c3ccccc3)cc2)C[C@@H](CO)O1	21µM*	18µM*	.	.	.
